The list is not random: actives were taken first. Their share in the collection is about 2.8%.
Shn3 inh set2: inhibitors of Schnurri-3 3'UTR reporter in osteoblasts | Clone20 osteoblast Shn3 3'UTR firefly luciferase, 24 h | inhibition, % at 12.5 µM | hit rate 0.52% among 360,000;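 active = mean inhibition of at least 75% with every replicate also reaching 75%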
TRPM1 prom inh: reduces MITF-dependent TRPM1 promoter luciferase signal; AID 488899; hit rate 0.83% among 330,000; inhibition, % at 12.5 µM; SK-MEL-5 TRPM1 promoter luciferase, 24 h;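 active = mean inhibition across replicates of 60% or more, whatever share of single replicates reaches that level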
HIF-2a block: blocks HIF-2a reporter activity; inhibition, % at 18.8 µM; hit rate 0.72% among 360,000; 786-0 RCC cells HIF-2a reporter, luciferase luminescence, overnight;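 active = inhibition of the luminescence signal of 40% or more relative to plate controls, in a single-dose primary screen at 18.75 µM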
PAX8 inh HTS: lowers PAX8-driven luciferase in RMG-I cells | inhibition, % at 12.6 µM | RMG-I TPO-luciferase reporter, SteadyGlo, 24 h | hit rate 1.2% among 360,000;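 active = mean replicate inhibition at least 60% with every replicate also reaching 60%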;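 also: luciferase light reporting Pax8 driven TPO promoter activity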
Peg3 promoter: inhibitors of Peg3 promoter; hit rate 1.7% among 360,000; AID 588405; inhibition, % at 20 µM; HeLa PEG-Prom luciferase reporter, luminescence, overnight;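 active = inhibition of at least 50% at 20 µM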
LMP1 NFkB inh: inhibitors of Epstein-Barr LMP1-induced NF-kappaB reporter. inhibition, % at 12.5 µM. hit rate 0.69% among 350,000. LMP1-induced NF-kappaB luciferase reporter cells, luminescence. AID 504558; in the data active = inhibition above about 41%
Hits are given with their value; n = inactive; x = not tested or not shown.

SMILES	Shn3 inh set2	TRPM1 prom inh	HIF-2a block	PAX8 inh HTS	Peg3 promoter	LMP1 NFkB inh
Nc1ccc(SC(F)(F)F)cc1	n	n	n	n	n	n
CCOc1cc(/C=C/c2cccc[n+]2C)ccc1OCC(=O)Nc1ccc(C)cc1	n	n	n	74	n	n
Cc1ccc(S(=O)(=O)Nc2cccc3c2O[C@@H](CN(C)S(=O)(=O)c2ccccc2)[C@H](C)CN([C@@H](C)CO)C3=O)cc1	x	x	x	n	x	x
CC(C)Cc1nc2oc3c(NCc4cccnc4)ncnc3c2c2c1CCC2	n	n	n	x	n	n
COc1ccccc1N1CCN(Cc2ccc(OC)c(OC)c2OC)CC1	n	n	n	n	n	n
C[C@@H]1CN([C@H](C)CO)C(=O)c2cc(NC(=O)Nc3ccc(F)cc3)ccc2O[C@H]1CN(C)S(=O)(=O)c1cn(C)cn1	x	x	x	n	x	x
COc1cccc(-c2ccc3c(c2)[C@@H]2[C@@H](CCN2S(=O)(=O)c2cccc(OC)c2)[C@H](CO)N3)c1	x	x	x	73	x	x
C=CC[C@H](CC(=O)N(CCO)Cc1ccccc1)C(=O)N[C@H](COC(=O)[C@@H](CC=C)Cc1ccc(F)cc1)Cc1c[nH]c2ccccc12	n	n	n	82.0	61.5	n
O=C(C[C@@H]1CC[C@@H](NC(=O)Nc2cccc(F)c2)[C@@H](CO)O1)NCC1CC1	x	x	x	n	x	x
COc1ccccc1N1C[C@@H]2C[C@@H](c3ccco3)N3CCC[C@@]23C1=O	n	n	n	n	n	n
COc1ccc(CN2C(=O)CSCC2=O)cc1OC	n	n	n	n	n	n
Cc1nc2ccccn2c1C(=O)N=Nc1c(O)n(CCC(C)C)c2ccccc12	86.0	n	n	n	107.1	n
C[C@H](CO)N1C[C@H](C)[C@@H](CN(C)C(=O)NC2CCCC2)Oc2ncc(C3=CCCC3)cc2C1=O	x	x	x	n	x	x
COc1ccc([C@@H]2C[C@H]3CN(c4ccccc4)C(=O)[C@]34CCCN24)c(OC)c1OC	n	n	n	n	n	n
COc1ccc(N2C(=O)C(C)(C)C2c2c(O)ccc3ccccc23)cc1 (centres undefined)	n	n	n	n	n	n
CC(C)(C)n1nnnc1C(c1ccc(C(F)(F)F)cc1)N(Cc1ccc(F)cc1)Cc1ccco1 (centres undefined)	89.1	n	n	x	n	n
Cc1c(Cl)cccc1NC(=S)NNc1ncc(C(F)(F)F)cc1Cl	n	n	n	x	54	n
COc1ccccc1S(=O)(=O)N[C@@H]1C=C[C@H](CC(=O)NCc2cc(F)cc(F)c2)O[C@@H]1CO	x	x	x	n	x	x
O=C(N/N=C\c1ccc(OC(=O)c2cccs2)cc1)c1ccc(Cl)cc1	n	n	n	n	n	n
Cc1ccc(S(=O)(=O)N[C@H]2CC[C@H](CCNC(=O)C3CCC3)O[C@H]2CO)cc1	x	x	x	n	x	x
Cc1ccc(S(=O)(=O)N[C@@H]2C=C[C@@H](CC(=O)NCCc3ccncc3)O[C@@H]2CO)cc1	x	x	x	n	x	x
Fc1ccc(N=C2NN=C(c3cc(F)ccc3F)CS2)cc1	n	n	n	n	n	n
O=c1c2ccccc2c(C=Nc2ccccc2O)c(O)n1-c1nccs1	87	n	n	n	n	n
Cc1ccccc1CS(=O)(=O)c1nnc([C@H](Cc2ccccc2)NC(=O)OC(C)(C)C)o1	95	83	n	x	104	n
C[C@H](CO)N1C[C@H](C)[C@@H](CN(C)C(=O)NC2CCCC2)Oc2ncc(-c3ccc(F)cc3)cc2C1=O	x	x	x	n	x	x
SMILES	Shn3 inh set2	TRPM1 prom inh	HIF-2a block	PAX8 inh HTS	Peg3 promoter	LMP1 NFkB inh
COc1ccccc1-c1ccc2c(c1)[C@@H]1[C@@H](CCN1S(=O)(=O)c1ccccc1F)[C@H](CO)N2	x	x	x	81	x	x
COc1ccc(NC(=O)CN2C(=O)CSC(C)C2=O)cc1 (centres undefined)	n	n	n	n	55	n
COC(=O)c1sc2nc(C)cc(C)c2c1N	n	n	n	n	n	n
CCCCOc1ccc(Br)cc1/C(C)=N/NC1=NCCN1	88	82	n	x	n	n
COc1ccc(S(=O)(=O)/N=C2/C=CC(=O)C(C)=C2C)cc1	n	n	n	x	n	n
CCc1ccc2nc(N(CCCN(C)C)C(=O)c3ccc(S(=O)(=O)N(C)C4CCCCC4)cc3)sc2c1	n	96	n	n	79	n
